Results published in PubChem BioAssay (NCATS).
The source made the active and inactive calls. A call without a number means that no potency is given here. Calls come from the whole dose curve; as a rule, active = well fitted curve in the direction sought with a large enough effect; inconclusive = small, poorly fitted or top-dose-only effect, or another doubt; inactive = no such curve, though single readings can be large or run the other way.

Experiment: Cellular Toxicity (caspase-3) MRC-5 (AID 659)
Conditions: MRC-5 cells, luminescence; Potency: caspase-3 activation; series mostly up to 91.7 µM
From the text: NIH Chemical Genomics Center [NCGC]
NIH Molecular Libraries Screening Centers Network [MLSCN]
National Institutes of Environmental Health Sciences [NIEHS]
National Toxicology Program [NTP]
We have developed a 1536-well cell-based assay for quantitative high throughput screening (qHTS) against a number of cell lines to determine in vitro caspase 3/7 activity of small molecules. This particular assay uses the MRC-5 cell line which is derived from human normal lung fibroblasts.
NCGC Assay Protocol Summary:
The Caspase-Glo 3/7 assay (Promega) is a homogeneous method to measure caspase-3 and caspase-7 activities in cultured cells. The quantitation of caspase 3/7 activity is based on the cleavage of a peptide-aminoluciferin substrate. After caspase cleaves the substrate the free aminoluciferin is liberated and serves as the substrate of luciferase, which generates the light. The luminescent signal is proportional to amount of caspase 3/7 activity present.
Using the Caspase-Glo 3/7 assay, the amount of caspase 3/7 activity was measured in the MRC-5 line with complete culture medium following compound treatment for 16 hours. The assay was performed in opaque white 1536-well plates. In the screen, tamoxifen and staurosporine were used as positive controls. Library compounds were measured for their ability to cause the activation of caspase 3/7 in the cell line, as reflected by an increase in luminescence signal, in a concentration-dependent manner. Data were normalized to the controls for basal activity (DMSO only) and 100% stimulation (10 uM staurosporine). AC50 values were determined from concentration-response data modeled with the standard Hill equation.
qHTS protocol for caspase 3/7 assay in MRC-5 cells
[Step] [Parameter] [Value] [Description]
1. Reagent; 5 uL; 1500 MRC-5 cells/well
2. Time; 5 hr; 37 °C incubation
4. Controls; 23 nL; Tamoxifen 0.23 uM to 100 uM & staurosporine 1.4 pM to 100 uM
5. Time; 16 hr; 37 °C incubation
6. Reagent; 5 uL; Caspase-Glo 3/7 reagent
7. Time; 1 hr; Room Temperature
8. Detection; Luminescence; Viewlux plate reader
Keywords: caspase 3/7, apoptosis, MRC-5 cell line, luminescence, NTPHTS, NTPHTS_NCGC, NIEHS, EPA, DSSTox, MLSMR, MLSCN, NIH Roadmap, qHTS, NCGC
Potency is the fitted concentration of half-maximal effect.

SMILES	Potency
O=c1c(O)c(-c2ccc(O)cc2)oc2cc(O)cc(O)c12	inactive
CC1=C(/C=C/C(C)=C/C=C/C(C)=C/C(=O)Nc2ccc(O)cc2)C(C)(C)CCC1	31.6 µM (active)
O=C(O)Cc1cccc2ccccc12	inactive
O=C1NC(=O)C(c2ccccc2)(c2ccccc2)N1	inactive
CC(=O)c1ccc(S(=O)(=O)NC(=O)NC2CCCCC2)cc1	inactive
CC(=O)O[C@]1(C(C)=O)CC[C@H]2[C@@H]3C=C(Cl)C4=CC(=O)[C@@H]5C[C@@H]5[C@]4(C)[C@H]3CC[C@@]21C	inactive
CCn1cc(C(=O)O)c(=O)c2ccc(C)nc21	inactive
O=c1cc(-c2ccc(O)cc2)oc2cc(O)cc(O)c12	inactive
CCCNC(=O)NS(=O)(=O)c1ccc(Cl)cc1	inactive
O=c1c(-c2ccc(O)cc2)coc2cc(O)ccc12	inactive
CCCCC1C(=O)N(c2ccccc2)N(c2ccccc2)C1=O	inactive
O=c1[nH]cnc2c1ncn2[C@H]1CC[C@@H](CO)O1	inactive
O=C(O)c1cc(O)c2c(c1)C(=O)c1cccc(O)c1C2=O	inactive
CN(C)CCC(c1ccccc1)c1ccccn1 (centres undefined)	inactive
